Arbovirus anti: antivirals against arbovirus infection, primary screen, cell-based, full library, 10K replicate subset; arbovirus infection cell-based antiviral screen; AID 1251, 2008; inhibition, % at 10 µM; 200,000 tested, 0.37% active; in the data active means inhibition above about 30%
WT yeast gro inh: growth inhibition of WT strain, primary screen, mitochondrial fusion inhibitor project, WT and mutant strains, chemical genetic | AID 1362, 2008 | 190,000 tested, 2.1% active | inhibition, % at 10 µM | mitochondrial fusion phenotypic screen; in the data active means inhibition above about 58%; tested in S. cerevisiae
Lmaj promast: Leishmania major promastigote growth inhibition, primary screen; 200,000 tested, 9% active; Leishmania major promastigotes, resazurin fluorescence viability; inhibition, % at 10 µM; AID 1063, 2008; in the data active means inhibition above about 50%;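 further: promastigotes grown with compound for 44 hours at 28 °C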
CHOP inhibitor: inhibitors of CHOP promoter induction, primary screen, cell-based, unfolded protein response, luciferase reporter. CHO-K1 CHOP-promoter luciferase, tunicamycin-induced, 15-18 h. inhibition, % at 10 µM. 220,000 tested, 3.8% active. AID 2732, 2010;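 active means compounds that reduced the stress-induced luciferase reporter signal by more than about 70% of percent inhibition, limit read from the data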;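 further: 0% = tunicamycin plus vehicle and 100% = wells without tunicamycin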
L major 1uM: Leishmania major promastigote growth inhibition, confirmation, 1 µM repeat of primary hits. shares compounds with Lmaj promast. L. major promastigote growth, resazurin fluorescence, 48 h. inhibition, % at 1 µM. 1,100 tested, 13% active;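 active means inhibition above about 50% in both repeat tests, limit read from the data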
An asterisk follows results filed as active; ? = inconclusive; · = no result shown. Shown are actives, neighbours in structure and some others; about 12% of the full set was active somewhere.

SMILES	Arbovirus anti	WT yeast gro inh	Lmaj promast	CHOP inhibitor	L major 1uM
CC(=O)Oc1c(C)cc(O)c2ccccc12	-32	-9	82*	8	2
Cc1ccc(N(CC(O)CON=C2c3ccccc3-c3ccccc32)S(C)(=O)=O)cc1 (centres undefined)	-4	56	100*	91*	?
CC(=O)Nc1ccc(S(=O)(=O)NCC2CCC(C(=O)NC(C)c3ccc4c(c3)OCCO4)CC2)cc1 (centres undefined)	1	-14	4	2	·
c1ccc(CNc2nc(-c3cccs3)nc3ccccc23)cc1	-5	71*	99*	51	59*
CC(SC#N)C(=O)C12CC3CC(CC(C3)C1)C2 (centres undefined)	-12	-4	63*	-27	12
COc1ccc(S(=O)(=O)NCC2CCCN(Cc3cccnc3)C2)cc1 (centres undefined)	-5	-16	38	5	·
CCOC(=O)c1sc(NC(=O)CN2CCCC2)c(C(=O)OCC)c1C	0	16	93*	22	-14
COc1ccc(C2C3C(=O)N(Cc4ccccc4)C(=O)C3ON2c2ccccc2)c(OC)c1OC (centres undefined)	-4	-4	74*	9	-10
O=c1[nH]c2cc3c(cc2cc1C(c1nnnn1Cc1ccccc1)N1CCN2CCCC2C1)OCCO3 (centres undefined)	7	44	-7	0	·
CCN(CC)CCNC(=O)c1[nH]c2ccc(OCc3ccccc3)cc2c1C	-27	15	100*	11	-17
O=C(Nc1ccc(C(=O)N2CCOCC2)cc1)c1cccc([N+](=O)[O-])c1	1	1	-2	9	·
COc1ccc(C(CNC(=O)c2cc3ccccc3o2)N2CCCCC2)cc1 (centres undefined)	1	-7	10	20	·
CC(C)CC(c1nnnn1CCc1ccccc1)N1CCC(C(N)=O)CC1 (centres undefined)	6	-22	-2	15	·
S=C(NCc1ccccc1)N1CCn2cccc2C1c1ccncc1 (centres undefined)	11	-7	18	24	·
COc1cc2c(cc1NC(=O)c1ccc(C(C)(C)C)cc1)CCCC2	18	3	4	0	·
Cc1cc2nc(C3CCN(Cc4nnnn4Cc4ccccc4)CC3)[nH]c2cc1C	-18	2	91*	23	-19
O=c1c2c(nc3n1CCCCC3)sc1c(O)c(Br)ccc12	21	13	-6	21	·
CN1CCCCc2c1[nH]c1ccccc1c2=O	-7	-1	98*	8	-3
Cc1cccc(-c2nnc3n2N=C(c2ccccc2Br)CS3)c1	-6	41	-3	48	·
O=S(=O)(c1ccccc1)c1ncc(C(F)(F)F)cc1O	5	-13	1	5	·
O=C1CCC([N+](=O)[O-])C(c2cccc(Br)c2)N1 (centres undefined)	-2	-15	54*	-1	-10
S=C(Nc1ccc(Cl)cc1)N1CCN(Cc2ccccc2)CC1	15	5	-4	30	·
CC(=O)c1cccc(NC(=O)c2ccco2)c1	5	-11	15	11	·
Cc1ccc(-c2nc(CSCC(=O)NCCN3CCN(Cc4ccccc4)CC3)c(C)o2)cc1	9	-11	52*	75*	-26
c1cncc(-c2nnc(-c3cccnc3)nn2)c1	-48	14	97*	7	-22
SMILES	Arbovirus anti	WT yeast gro inh	Lmaj promast	CHOP inhibitor	L major 1uM
CCN1CCN(C(=S)NC(C)c2ccccc2)CC1 (centres undefined)	-6	-11	20	-1	·
O=C(CN1CCOCC1)Nc1ccc(OCc2ccccc2)cc1	-2	14	0	21	·
O=C(NC(=S)Nc1ccc(CN2CCOCC2)cc1)c1ccc2c(c1)OCCO2	·	·	·	-18	·
O=C1CC(C2CCCO2)C(=O)N1c1ccccc1 (centres undefined)	6	-6	-5	2	·
Cc1csc(/N=C/c2ccc([N+](=O)[O-])cc2)n1	2	-4	52*	25	-3
N#CC1=C(Nc2ccccc2)SC=C(c2ccc(Cl)c(Cl)c2)N=C1N1CCOCC1	-15	0	100*	-23	-14
CC(=O)N1CCN(c2ccc(NC(=O)C(C)Oc3ccc(Cl)cc3Cl)cc2)CC1 (centres undefined)	2	22	-4	-19	·
CCCCCCCCC/C(=N\O)c1ccccn1	-42	74*	87*	-7	5
CC(=O)NCCNc1ccc([N+](=O)[O-])cn1	3	1	62*	-9	-16
COc1ccc(S(=O)(=O)N2CCCC(C(=O)NCc3ccc4c(c3)OCO4)C2)cc1 (centres undefined)	·	·	·	13	·
COc1ccc(CCNC(=O)COC(=O)/C=C/c2ccc(OC)c(OC)c2)cc1	-5	-2	-2	-8	·
Cc1ccc(/C=N/Nc2cc(C)nc(NCc3ccccc3)n2)cc1	·	·	·	25	·
C1=C(CCNCC2CCCCC2)CCCC1	-7	-27	92*	1	47
CCOc1ccc2nc(N3CCCC(C(=O)NCC4CCCO4)C3)sc2c1 (centres undefined)	·	·	·	1	·
OCC1(Cc2ccccc2)CCN(C2CCN(c3ccccc3F)CC2)CC1	-14	43	86*	12	?
CCc1cccc(CC)c1NC(=S)NCC(c1cccnc1)N(C)C (centres undefined)	-12	-5	2	5	·
c1nnc(NC2=NCCCCC2)s1	10	-6	-8	-23	·
CC1=Nc2ccccc2N=C(NC(=O)CSc2nnnn2-c2ccccc2)C1c1ccccc1 (centres undefined)	-8	-11	99*	1	16
O=[N+]([O-])c1ccc(N/N=C/c2c[nH]c3ccccc23)cc1	-17	87*	98*	57	-18
O=C1CCCc2c1[nH]c1ccccc21	4	4	3	23	·
CCOC(=O)c1ccc2c(c1)nc(C1CCN(S(=O)(=O)c3cccs3)CC1)n2CC	5	23	100*	55	5
CCc1ccc(OCCOCC(O)CNC2CCCC2)cc1 (centres undefined)	-9	6	60*	10	4
O=C(CN1CCCCCC1)NN(Cc1ccccc1)c1ccccc1	·	·	·	-1	·
CCOC(=O)/C(C#N)=C/C1=C(N2CCOCC2)C(C)(C)OCC1	·	·	·	10	·
C1CCC(OCCN2CCN(CCOC3CCCCC3)CC2)CC1	-11	3	95*	39	46
SMILES	Arbovirus anti	WT yeast gro inh	Lmaj promast	CHOP inhibitor	L major 1uM
Cc1ccc(OCc2nc(C#N)c(NCc3ccc4c(c3)OCO4)o2)cc1	-9	-18	98*	8	-18
Cc1ccc(N(CN2C(=O)C3C4CCC(C4)C3C2=O)C(=O)c2ccco2)cc1 (centres undefined)	·	·	·	8	·
COc1ccccc1OP(=O)(O)Oc1ccccc1OC	9	-17	-5	1	·
COc1ccc(CNC(=S)N/N=C(/C)c2ccccc2)cc1	·	·	·	-65	·
NC1=NC2=C(CCCC2)C2(CCCCC2)S1	-23	5	54*	10	15
Cc1ccccc1C(=O)Oc1ccc(Sc2ccc(O)cc2)cc1	-18	87*	54*	96*	1
Cc1ccc(Oc2ccc(S(=O)(=O)N3CCOCC3)cc2C(N)=O)c(-n2nc3ccccc3n2)c1	-20	2	54*	·	-8
Cc1ccc(C[n+]2cccc(-c3ccccc3)c2)c(C)c1	0	-8	91*	-11	3

Bioassay records as filed in PubChem BioAssay.
